Measured values as given in PubChem BioAssay AID431 (Sanford-Burnham Center for Chemical Genomics, 2006).
About 1,100 (1.7%) of roughly 63,000 compounds were called active.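 How the source made its calls: active means compounds whose percent cytotoxicity in the single-dose primary screen, scaled between solvent and toxic-drug controls, exceeds 50; inactive means the rest.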 Shown is part of a subset that was picked to be rich in actives. Entries with a potency or affinity are not part of this list.

Assay: cytotoxicity in KRAS-transformed pancreatic duct cells, primary screen, cell-based, fluorescence, HTS (AID 431);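 further: 0% = DMSO solvent wells and 100% = doxorubicin-treated wells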
Settings: HPDE-C7K KRASV12 cells, Alamar Blue viability, 48 h; at 10 µM; hits give high values

Structure (SMILES)	cytotoxicity
Cc1nnc(NC(=O)C2CCN(c3cnccn3)CC2)s1	-12.6% (inactive)
Cn1c(=O)oc2cc(S(=O)(=O)NCCC(=O)NCCc3ccccc3)ccc21	0.1% (inactive)
CCCCCn1c(CN2CCCCC2CC)nc2c1c(=O)n(C)c(=O)n2C (stereo unspecified)	8.3% (inactive)
Cc1c(NC(=O)c2ccc(Br)o2)c(=O)n(-c2ccccc2)n1C	12.6% (inactive)
CC1(C(=O)O)CC(C)(C(=O)O)CC(C)(C(=O)O)C1 (stereo unspecified)	-1.4% (inactive)
c1ccc(CNc2ncnc3c2cnn3-c2ccccc2)cc1	36% (inactive)
C=CCn1c(SCC(=O)Nc2c(C)cccc2C)nnc1-c1cnccn1	-10% (inactive)
Cn1nnnc1SCC(=O)N1CCc2ccccc2C1	-12.2% (inactive)
CC(C)(C)c1ccc(-c2nc(C#N)c(NCc3ccncc3)o2)cc1	60.5% (active)
CCOc1ccc(NC(=O)CSc2nnc(C)n2CCCOC)cc1	-3.5% (inactive)
COC(=O)C(NC(C)=O)(Nc1ccc(Br)cc1)C(=O)OC	53.3% (active)
COc1cccc(NC(=O)c2ccccc2-c2nc(-c3ccccc3)no2)c1	25.4% (inactive)
O=C(Nc1ccc(Br)cc1F)c1ccncc1	-12.6% (inactive)
Nc1nonc1C(=O)NCCNCc1ccccc1OCc1ccccc1F	0.9% (inactive)
COCCSc1nnc(-c2cccc(C#N)c2)n1C	-2.9% (inactive)
CC1CCN(c2nc(-c3ccc(F)cc3)cc(C(F)(F)F)n2)CC1	-19.1% (inactive)
N#Cc1cccc(C(c2nnnn2CCc2ccccc2)N2CCN(C3CCCCC3)CC2)c1 (stereo unspecified)	7.9% (inactive)
Cc1nc(SCC(=O)N2CCN(c3ccccc3)CC2)c2oc3ccccc3c2n1	54.9% (active)
NC(=O)c1cc2ccc(O)cc2oc1=NCc1ccccc1	4.1% (inactive)
CCn1c(=NC(=O)CSC(C)=O)sc2cc(F)ccc21	-9.8% (inactive)
CCOC(=O)c1c(N)sn(-c2ccccc2)c1=S	13.3% (inactive)
CN1C(=O)c2ccccc2N(C)C1c1ccc2c(c1)OCO2 (stereo unspecified)	6.7% (inactive)
O=C(Nc1ccc2c(c1)OCO2)C1CCCN(S(=O)(=O)c2cccs2)C1 (stereo unspecified)	0.2% (inactive)
O=C(NCCN1C(=O)C2C3C=CC(C3)C2C1=O)Nc1ccc(Br)cc1 (stereo unspecified)	8.1% (inactive)

Structure (SMILES)	cytotoxicity
CSCC[C@@H](Nc1nc(-c2ccccc2)nc2c1oc1ccccc12)C(=O)O	20% (inactive)
O=C(CCCn1c(=S)[nH]c2cc3c(cc2c1=O)OCO3)N1CCN(c2ncccn2)CC1	-12.6% (inactive)
Cn1c(CN2CCOCC2)nnc1SCC(=O)Nc1nccs1	1.8% (inactive)
CCn1c(SCC(=O)Nc2ccccc2OC)nnc1-c1cnccn1	-28% (inactive)
Cc1ccnc(N(C(=O)c2cccs2)C(=O)c2cccs2)c1	-0.7% (inactive)
Clc1ccc2nc(N3CCCCC3)sc2c1	-11.1% (inactive)
COc1ccc(-n2nnnc2-c2cccc(OC)c2)cc1	60.7% (active)
CCOc1cc(-c2nc(-c3ccc(C)nc3OC)no2)cc(OCC)c1OCC	-15% (inactive)
Cn1c(C(=O)N2CCN(c3ncccn3)CC2)cc2c(=O)n(C)c3ccccc3c21	17.4% (inactive)
COc1ccc(CCNC(=O)CCS(=O)(=O)c2cccc3nsnc23)cc1OC	-2.7% (inactive)
COc1ccc(-c2onc3ccc(Cl)cc23)cc1OC	4.4% (inactive)
COc1ccc(-c2nc(SCC(=O)NCc3ccco3)c(-c3ccccc3)[nH]2)cc1OC	-6.7% (inactive)
CCOC(=O)CSC1=C(C#N)C(c2ccccc2C)C2=C(CCCC2=O)N1 (stereo unspecified)	0.9% (inactive)
COc1cc(C2NC(=O)c3ccccc3O2)cc(OC)c1OC (stereo unspecified)	-13.8% (inactive)
CCOC(=O)N1CCN(C(=O)c2cn(C)c(=O)c3c2c2ccccc2n3C)CC1	4.1% (inactive)
O=C1c2oc3ccc(F)cc3c(=O)c2C(c2ccc(F)cc2)N1CCCN1CCOCC1 (stereo unspecified)	-15.7% (inactive)
COC(=O)CSc1ncnc2c1sc1nc(-c3ccco3)c3c(c12)CC(C)(C)OC3	15.4% (inactive)
COC(=O)C1=C(C)n2nnnc2NC1c1cc2ccccc2o1 (stereo unspecified)	4.4% (inactive)
COc1ccc(CNC(=O)C(C#N)c2nc3ccccc3nc2N2CCCC2)cc1 (stereo unspecified)	-9.7% (inactive)
CCOC(=O)C1CCCN(c2nc3ccccc3nc2C(C#N)C(=O)OC(C)C)C1 (stereo unspecified)	-4.8% (inactive)
CC1CCc2nc(NC(=O)Cc3cccs3)sc2C1 (stereo unspecified)	-16% (inactive)
CC(C)(C)OC(=O)NCCc1nnc(SCC(=O)c2ccc(Cl)cc2)o1	3.8% (inactive)
COc1cccc2cc(C(=O)Nc3cccnc3N3CCOCC3)c(=O)oc12	7.3% (inactive)
Cc1c(C(=O)OC2CCC(C)CC2)[nH]c2c1C(=O)CCC2 (stereo unspecified)	0.1% (inactive)

Structure (SMILES)	cytotoxicity
CCc1c(C)nc2ncnn2c1NCCc1ccc(OC)c(OC)c1	-12.5% (inactive)
Cc1oc(-c2cccc(Cl)c2)nc1CN1CCC(C(=O)NCC2CCCO2)CC1 (stereo unspecified)	21.4% (inactive)
CC(=O)c1cc2c(cc1NC(=O)CSc1nnc(C)s1)OCO2	11.3% (inactive)
CCC(C)(C(=O)NC1CCCCC1)N(CC1CCCO1)C(=O)c1ccccn1 (stereo unspecified)	-5.6% (inactive)
Cc1ccc(SCc2cc(=O)[nH]c(N3CCN(Cc4ccc5c(c4)OCO5)CC3)n2)cc1	0.2% (inactive)
CCCCCCc1cc2cc(-c3nnc(-c4ccccc4O)o3)c(=O)oc2cc1O	55.8% (active)
O=C(NCC1CCCO1)c1csc2c1CCCCC2 (stereo unspecified)	-11.1% (inactive)
COc1ccc(OC)c(Nc2cc(-c3ccccc3)nc(N)n2)c1	57.6% (active)
CCOC(=O)Nc1ccc2c(c1)N(C(=O)CCN(C)C)c1ccccc1S2	15% (inactive)
Cc1nc(N)c(C#N)c(-c2ccccc2)c1C	18.7% (inactive)
Cc1nnc(SCc2cc(=O)[nH]c(Nc3nc(C)c4ccccc4n3)n2)s1	3.9% (inactive)
CCOC(=O)Nc1ccc2c(c1)N(C(=O)CCN1CCOCC1)c1ccccc1S2=O (stereo unspecified)	69.3% (active)
CCOC(=O)c1c(C)oc2c1c(C=NCc1ccccn1)c(O)c1ccccc12	99.2% (active)
COC(=O)C1=C(C)N=c2s/c(=C/c3ccoc3)c(=O)n2C1c1ccccc1 (stereo unspecified)	8.9% (inactive)
C=CCn1c(SCCN2CCOCC2)nc2c1c(=O)[nH]c(=O)n2C	-10.8% (inactive)
O=C(Nc1ccc(Cl)cc1)c1cc2nc(-c3ccco3)cc(C(F)(F)F)n2n1	69.4% (active)
C=CCn1cnc2c(c1=O)c1nc3ccccc3nc1n2/N=C/c1cccc(OC)c1OC	59.6% (active)
OCCN1CCN(C(=S)c2ccc(Cl)cc2)CC1	-18.6% (inactive)
CCOc1ccc(-c2nnn(CC(=O)Nc3cc(OC)ccc3OC)n2)cc1OCC	70.6% (active)
COc1ccc2[nH]c(=O)c(CN(C(=O)COc3ccccc3)C(C)C)cc2c1	-31.9% (inactive)
CCN(CCNC(=O)C1CCN(S(C)(=O)=O)CC1)c1ccccc1	-4.7% (inactive)
OCCNCc1ccc(OC2CCCC2)cc1	5.4% (inactive)
Nc1c(N2CCN(c3ccccc3)CC2)c2ccccc2oc1=O	-3.7% (inactive)
COc1cccc(NC(=O)NC2CCN(Cc3nnnn3Cc3ccc(F)cc3)CC2)c1	-3.4% (inactive)

Structure (SMILES)	cytotoxicity
Cc1nc(NC(=O)c2csc3ccccc23)sc1C	2.8% (inactive)
COC(=O)c1sccc1NC(=O)CN1CCN(c2ccc(F)cc2)CC1	10.5% (inactive)
CC(=O)OCC1OC(n2ccc(=O)[nH]c2=O)C(O)C1O (stereo unspecified)	0.8% (inactive)
Cc1cc2ccccc2c(=O)[nH]1	3% (inactive)
COCCCn1c(SCC(=O)N2CCCCC2C)nnc1-c1ccco1 (stereo unspecified)	-0.2% (inactive)
CCOC(=O)CSc1nnc(CNC(=O)c2ccco2)n1C	-0.1% (inactive)
O=C(Nc1nc2ccccc2n1CCN1CCCC1)c1ccc(Cl)cc1	62.1% (active)
N=c1c(C(=O)NCc2ccc(F)cc2)cc2c(=O)n3ccccc3nc2n1Cc1ccco1	-3.9% (inactive)
CC[C@]1(O)CC2CN(CCc3c([nH]c4ccccc34)[C@@](C(=O)OC)(c3cc4c(cc3OC)N(C=O)[C@H]3[C@@](O)(C(=O)OC)[C@H](OC(C)=O)[C@]5(CC)C=CCN6CC[C@]43[C@@H]65)C2)C1 (stereo partly specified)	72.5% (active)
N=c1c(C(=O)NC2CCCC2)cc2c(=O)n3ccccc3nc2n1CCN1CCOCC1	-8.1% (inactive)
Nc1c(S(=O)(=O)c2cccc(Cl)c2)c2nc3ccccc3nc2n1/N=C/c1ccc(O)c(O)c1	126% (active)
Cc1cnc(NC(=O)c2c(O)c3cccc4c3n(c2=O)CCC4)s1	91.8% (active)
Cc1nc(SCC(=O)CC(=O)OC(C)C)c(C#N)c(C)c1C	-4.4% (inactive)
Brc1ccc(-c2nnc(-c3ccc4c(c3)OCO4)o2)o1	-2% (inactive)
CCOc1ccc(-c2[nH]ncc2Oc2ccccc2OC)c(O)c1	61.4% (active)
O/N=C1/CCCCc2sccc21	-23.7% (inactive)
Cn1c(=O)c2c(nc(Oc3ccc4c(c3)OCO4)n2Cc2ccc(Cl)cc2)n(C)c1=O	12.9% (inactive)
COc1ccc(OC)c(NS(=O)(=O)c2ccc(SC)cc2)c1	30.3% (inactive)
CC(=O)N(CCc1ccccc1C)Cc1cc2cc3c(cc2[nH]c1=O)OCO3	53.3% (active)
Nc1nc(-c2ccc3c(c2)OCCO3)cs1	-0.3% (inactive)
COc1ccc(CCNC(=O)CSc2nnc(-c3cccc(C)c3)o2)cc1OC	-3.4% (inactive)
CCOC(=O)c1ccc(CNC(=O)c2cc3cccc(OC)c3oc2=O)o1	-2.4% (inactive)
Cc1ccnc(SCC(=O)Nc2oc(-c3ccccc3)c(-c3ccccc3)c2C#N)n1	29.2% (inactive)
COc1ccc(S(=O)(=O)N(CC(=O)O)c2ccccc2)cc1	8.5% (inactive)
